Results as given in PubChem BioAssay AID1159580 (chemical genetic matrix, 2015).
Where “and” joins values, the source holds several entries; their conditions need not be identical. Equal entries are not always repeated. Among all 5,500 compounds or so, about 2,000 (36%) were called active. Another 18% or so got no clear call; they are omitted. Cut-off read from the data, not from the text of the source: active = normalized growth mostly below about 0.91 (no sharp cut-off); inconclusive = no clear call, values can overlap the other calls; inactive = mostly above about 0.92. The list shows a part of the results.

Assay: chemical genetic growth profiling, strain panel (AID 1159580);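 note: tested at 20 µM; growth read once vehicle control cultures reached saturation at 30 °C; 1 = growth at the plate median or of vehicle wells; lower values mean less growth of the strain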
Settings: S. cerevisiae deletion strains, growth OD
[1] = locus YAL013W, strain DEP1, active compounds read low
[2] = locus YAL040C, strain CLN3, active compounds read low
[3] = locus YDR363W, strain ESC2, active compounds read low
[4] = locus YER002W, strain NOP16, active compounds read low
[5] = locus YNL153C, strain GIM3, active compounds read low
[6] = locus YNL175C, strain NOP13, active compounds read low
[7] = locus YNL197C, strain WHI3, active compounds read low
[8] = locus YNL224C, strain SQS1, active compounds read low
[9] = locus YOR083W, strain WHI5 (second series), active compounds read low
[10] = locus YPL055C, strain LGE1, active compounds read low
[11] = locus YGR078C, strain PAC10, active compounds read low

Measured: normalized growth

O=C(O)CN(CCN(CC(=O)O)CC(=O)O)CCN(CC(=O)O)CC(=O)O
inactive: [2] 1.03 | [4] 1.01 | [5] 1.16 | [6] 1.01 | [7] 1.02 | [8] 1 | [9] 1.07
active: [1] 0.278 | [3] 0.194 | [10] 0.198

O=C(O)CN(CCN(CC(=O)O)CC(=O)O)CC(=O)O
active: locus YDL101C, strain DUN1, active compounds read low 0.889 | locus YDL185W, strain tfp1, active compounds read low 0.282 | locus YDL192W, strain arf1, active compounds read low 0.826 | locus YDR318W, strain mcm21, active compounds read low 0.817 | locus YDR502C, strain sam2, active compounds read low 0.769 | locus YGL086W, strain mad1, active compounds read low 0.79 | locus YGL248W, strain PDE1, active compounds read low 0.826 | [11] 0.82 | locus YGR135W, strain pre9, active compounds read low 0.819 | locus YGR229C, strain SMI1, active compounds read low 0.774 | locus YHR129C, strain ARP1, active compounds read low 0.87 | locus YHR200W, strain rpn10, active compounds read low 0.893 | locus YIL073C, strain SPO22, active compounds read low 1.99 [resistant] | locus YJL187C, strain SWE1 (second series), active compounds read low 0.861 | locus YKR001C, strain vps1, active compounds read low 0.769 | locus YLR058C, strain SHM2, active compounds read low 0.863 | locus YLR268W, strain sec22, active compounds read low 0.801 | locus YLR418C, strain cdc73, active compounds read low 0.764 | locus YMR223W, strain ubp8, active compounds read low 0.793 | locus YNL067W, strain RPL9B, active compounds read low 0.813 | [5] 0.834 | locus YNL233W, strain BNI4, active compounds read low 0.847 | locus YOR136W, strain idh2, active compounds read low 0.909 | locus YOR184W, strain ser1, active compounds read low 0.699 | locus YPR167C, strain met16, active compounds read low 0.902 | strain wtn01, active compounds read low 0.816
inactive: locus YBR021W, strain FUR4, active compounds read low 1.04 | locus YBR229C, strain ROT2, active compounds read low 0.995 | locus YCL029C, strain bik1, active compounds read low 0.958 | locus YDL035C, strain GPR1, active compounds read low 0.869 | locus YDL074C, strain BRE1, active compounds read low 0.885 | locus YDR101C, strain arx1, active compounds read low 0.989 | locus YDR162C, strain NBP2, active compounds read low 0.918 | locus YDR388W, active compounds read low 1.02 | locus YEL061C, strain CIN8, active compounds read low 0.934 | locus YER110C, active compounds read low 0.938 | locus YER155C, strain BEM2, active compounds read low 1.01 | locus YER167W, strain BCK2, active compounds read low 0.936 | locus YGL078C, strain dbp3, active compounds read low 0.985 | locus YGR252W, strain gcn5, active compounds read low 0.994 | locus YHR030C, strain SLT2, active compounds read low 0.97 and 0.976 | locus YHR079C, strain IRE1 (second series), active compounds read low 0.991 | locus YHR079C, strain IRE1, active compounds read low 0.934 | locus YHR094C, strain hxt1, active compounds read low 0.994 | locus YIL066C, strain RNR3, active compounds read low 0.925 | locus YIL125W, strain kgd1, active compounds read low 1.01 | locus YIR030C, strain dcg1, active compounds read low 0.96 | locus YJL095W, strain BCK1, active compounds read low 0.849 and 0.971 | locus YJL134W, strain LCB3, active compounds read low 0.972 | locus YJL168C, strain set2, active compounds read low 0.989 | locus YJR043C, strain POL32, active compounds read low 0.891 | locus YJR066W, strain TOR1, active compounds read low 0.888 | locus YKL009W, strain mrt4, active compounds read low 0.97 | locus YKL068W, active compounds read low 0.996 | locus YKL085W, strain MDH1 (second series), active compounds read low 1.03 | locus YKL085W, strain MDH1, active compounds read low 1.03 | locus YKL190W, strain CNB1, active compounds read low 0.94 | locus YLR039C, strain RIC1, active compounds read low 0.914 | locus YLR102C, strain apc9, active compounds read low 0.995 | locus YLR113W, strain HOG1, active compounds read low 1.09 | locus YLR262C, strain YPT6, active compounds read low 0.827 | locus YLR330W, strain CHS5, active compounds read low 0.944 | locus YLR342W, strain FKS1 (second series), active compounds read low 0.871 | locus YLR371W, strain rom2, active compounds read low 0.984 | locus YML016C, strain PPZ1, active compounds read low 0.934 | locus YML032C, strain rad52, active compounds read low 0.937 | locus YML124C, strain tub3, active compounds read low 0.979 | locus YMR078C, strain ctf18, active compounds read low 0.99 | locus YMR307W, strain GAS1, active compounds read low 0.928 | locus YNL183C, strain NPR1, active compounds read low 0.973 | locus YNL250W, strain rad50, active compounds read low 1.01 | locus YNL271C, strain bni1, active compounds read low 0.982 | locus YNL298W, strain CLA4, active compounds read low 0.99 | locus YNL307C, strain MCK1, active compounds read low 0.991 | locus YNR052C, strain pop2, active compounds read low 0.953 | locus YOL006C, strain TOP1, active compounds read low 1.23 | locus YOL012C, strain htz1 0.486 | locus YOL147C, strain pex11, active compounds read low 0.983 | locus YOR061W, strain CKA2, active compounds read low 0.913 | locus YOR069W, strain VPS5, active compounds read low 0.947 | locus YOR144C, strain elg1, active compounds read low 0.976 | locus YOR231W, strain MKK1, active compounds read low 0.92 | locus YOR316C, strain cot1, active compounds read low 0.979 | locus YPL256C, strain CLN2, active compounds read low 1.07 | locus YPR119W, strain clb2, active compounds read low 0.992 | locus YPR141C, strain kar3, active compounds read low 0.992 | locus YPR163C, strain tif3, active compounds read low 0.99

O=C(O)CN(CCOCCOCCN(CC(=O)O)CC(=O)O)CC(=O)O
inactive: [1] 1.03 | [2] 0.99 | locus YCL061C, strain MRC1 (second series), active compounds read low 1 | [3] 1 | [4] 0.996 | [11] 1.01 | locus YMR263W, strain SAP30, active compounds read low 1 | [6] 0.996 | [7] 1 | [8] 0.992 | locus YNL322C, strain KRE1, active compounds read low 1.02 | [9] 1.01 | [10] 1.06
